Mcl1 Bid PPI – Mcl-1/Bid interaction inhibition | Q07820 | TR-FRET Mcl-1/Bid-Dy647 peptide binding, 1536-well | inhibition, % at 21.7 µM | 0.97% of 220,000 active;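 active = compounds that cut the binding signal by more than half at the single screening dose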;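 also: His-tagged Mcl-1 with europium anti-His antibody binding Bid BH3 peptide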
Bim-Mcl-1 – disrupts Bim peptide binding to human Mcl-1; Bead-based flow cytometry, Bim peptide-Mcl-1 binding; inhibition, % at 10 µM; 0.1% of 190,000 active; AID 1009; in the data active = inhibition above about 40%
NOD2 RIPK2 PPI – inhibitors of human NOD2-RIPK2 interaction | O43353 | inhibition, % at 4.98 µM | 0.38% of 360,000 active | CHO BLA complementation NOD2-RIPK2, CCF4 ratio; in the data active = inhibition above about 21%
TLR9-MyD88 inh – inhibitors of human TLR9-MyD88 binding. Q9NR96+Q99836. CHO BLA complementation TLR9-MyD88, CCF4 FRET ratio. inhibition, % at 4.98 µM. 0.21% of 340,000 active. AID 504734;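 active = inhibition above the mean over all tested compounds plus 3 SD, cut at about 21% in these data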
Target sequence (Q99836 whole entry, looked up): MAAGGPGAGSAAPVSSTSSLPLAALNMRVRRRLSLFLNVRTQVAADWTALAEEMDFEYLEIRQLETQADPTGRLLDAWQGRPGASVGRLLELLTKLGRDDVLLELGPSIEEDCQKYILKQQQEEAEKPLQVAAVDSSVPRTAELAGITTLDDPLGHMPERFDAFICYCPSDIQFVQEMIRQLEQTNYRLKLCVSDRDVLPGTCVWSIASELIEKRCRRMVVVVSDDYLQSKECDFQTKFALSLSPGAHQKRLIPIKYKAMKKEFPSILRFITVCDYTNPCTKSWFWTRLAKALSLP
Target sequence (Q9NR96 whole entry, looked up): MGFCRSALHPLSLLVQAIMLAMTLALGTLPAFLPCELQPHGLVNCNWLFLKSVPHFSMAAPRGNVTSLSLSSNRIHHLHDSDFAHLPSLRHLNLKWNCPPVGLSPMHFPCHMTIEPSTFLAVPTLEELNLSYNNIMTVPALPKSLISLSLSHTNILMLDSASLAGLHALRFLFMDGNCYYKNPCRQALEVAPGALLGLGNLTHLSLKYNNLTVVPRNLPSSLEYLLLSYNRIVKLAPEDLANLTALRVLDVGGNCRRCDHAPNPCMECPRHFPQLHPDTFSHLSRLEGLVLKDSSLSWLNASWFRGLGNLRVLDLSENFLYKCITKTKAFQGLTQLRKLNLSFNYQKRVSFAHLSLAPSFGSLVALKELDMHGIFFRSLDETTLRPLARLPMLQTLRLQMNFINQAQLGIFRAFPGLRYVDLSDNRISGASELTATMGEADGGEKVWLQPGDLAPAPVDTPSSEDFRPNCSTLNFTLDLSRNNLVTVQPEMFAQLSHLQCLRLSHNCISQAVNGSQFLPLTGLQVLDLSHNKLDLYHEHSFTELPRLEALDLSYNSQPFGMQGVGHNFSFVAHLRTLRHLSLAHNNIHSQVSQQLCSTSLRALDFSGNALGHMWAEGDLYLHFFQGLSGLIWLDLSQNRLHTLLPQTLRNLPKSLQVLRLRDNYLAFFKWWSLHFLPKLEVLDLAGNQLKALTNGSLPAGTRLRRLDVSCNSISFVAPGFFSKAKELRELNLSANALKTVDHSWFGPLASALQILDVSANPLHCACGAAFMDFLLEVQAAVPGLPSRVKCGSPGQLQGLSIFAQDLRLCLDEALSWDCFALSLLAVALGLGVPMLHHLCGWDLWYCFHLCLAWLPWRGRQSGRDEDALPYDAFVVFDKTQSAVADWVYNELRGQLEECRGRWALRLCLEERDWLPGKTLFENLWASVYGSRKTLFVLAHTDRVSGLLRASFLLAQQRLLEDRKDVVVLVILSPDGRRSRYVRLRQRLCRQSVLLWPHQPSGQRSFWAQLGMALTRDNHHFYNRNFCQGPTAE
TLR4-MyD88 BLA – inhibitors of human TLR4-MyD88 binding; O00206+Q99836; HeLa CL3-4 TLR4/MyD88 BLA complementation, FRET ratio; inhibition, % at 8.4 µM; 0.18% of 200,000 active; in the data active = inhibition above about 25%
Mcl1-Noxa inh – disrupts binding of human Mcl-1 to Noxa peptide; Q07820; TR-FRET Mcl-1/Noxa peptide binding, 2 h; inhibition, % at 21.7 µM; 1.5% of 220,000 active; AID 1022;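 active = compounds that cut the protein-peptide binding signal by more than 50% relative to plate controls in a single-dose test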;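 also: His-tagged Mcl-1 with rhodamine Noxa BH3 peptide and terbium anti-His antibody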
NOD2 RIPK2 conf – NOD2-RIPK2 interaction inhibition confirmed. CHO cells, NOD2-RIPK2 BLA complementation, CCF4 FRET. inhibition, % at 4.98 µM. 70% of 1,200 active. shares compounds with NOD2 RIPK2 PPI;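 active = mean inhibition across replicates above a set limit taken from the earlier primary screen, cut at about 21% in these data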
NOD2 BLA counter – NOD2-RIPK2 counterscreen BLA reporter activity; CHO BLA reporter, CCF4 FRET ratio; shares compounds with NOD2 RIPK2 PPI; AID 624371; inhibition, % at 4.98 µM; 57% of 1,200 active;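 active = mean inhibition above the low-control mean inhibition plus three low-control SD, cut at about 11% in these data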
Hits are given with their value; 0 = inactive; - = no result shown. This is a sample that favours compounds with a hit; in the whole collection about 1.8% have one here.

SMILES | Mcl1 Bid PPI | Bim-Mcl-1 | NOD2 RIPK2 PPI | TLR9-MyD88 inh | TLR4-MyD88 BLA | Mcl1-Noxa inh | NOD2 RIPK2 conf | NOD2 BLA counter
Cc1ccc(C(=O)NCCNC(=O)c2ccccn2)cc1 | - | - | 0 | 0 | - | - | - | -
O=C(N/N=C/c1ccc(F)cc1)c1c(O)c2ccccc2[nH]c1=O | 0 | 0 | 0 | 0 | 0 | 0 | - | -
CCOC(=O)Nc1ccc2c(c1)N(C(=O)CCN(C)C)c1ccccc1CC2 | - | - | 0 | 0 | - | - | - | -
COC(=O)c1cccc(CN2C(=O)C(C)Sc3cc(Cl)ccc32)c1 (stereo not drawn) | - | - | 0 | - | - | - | - | -
O=C(Nc1ccc2c(c1)OCCO2)C(c1ccc(C(F)(F)F)cc1)n1c(=O)c(-c2cc3ccccc3[nH]2)nc2ccccc21 (stereo not drawn) | - | - | 48 | - | - | - | 44 | 66
Cc1ccc(C2C(C(=O)c3cc4ccccc4o3)=C(O)C(=O)N2CCN2CCOCC2)cc1 (stereo not drawn) | - | - | 0 | 0 | - | - | - | -
CC(=O)Nc1ccc(N2C(=O)c3cccc4c(O)ccc(c34)C2=O)cc1 | - | - | 27 | 0 | - | - | 25 | 28
CCOc1cccc(-c2ccc3nncn3c2)c1 | - | - | 0 | - | - | - | - | -
O=[N+]([O-])/C=C/c1cn(Cc2ccc(Cl)cc2)c2ccccc12 | 0 | 0 | 21 | 0 | 0 | 0 | 38 | 0
O=C(NN1CCCCCC1)c1ccccc1F | - | - | 0 | 0 | - | - | - | -
Cc1cn([C@H]2C[C@H](O)[C@@H](/C=C/C(=O)NCCN3CCCCC3)O2)c(=O)[nH]c1=O | - | - | 61 | - | - | - | 0 | 0
Cc1ccc(NN2C(=O)C=C(c3ccc(Cl)cc3)C2=O)cc1 | 0 | 0 | 51 | 0 | 0 | 0 | 82 | 11
CC1=CC(=O)C=C(C)C1=NOS(=O)(=O)c1ccccc1 | 0 | 0 | 27 | 0 | 0 | 0 | 31 | 0
O=C(O)c1cccc2c1C(=O)c1cc([N+](=O)[O-])ccc1-2 | - | - | 0 | 0 | - | - | - | -
CN(CC(=O)Nc1ccc(Cl)cc1)CC(=O)Nc1sc2c(c1C(N)=O)CCC2 | - | - | 0 | 0 | - | - | - | -
COc1ccc(NC(=O)C(c2ccc(C(F)(F)F)cc2)n2c(=O)c(-c3ccco3)nc3ccccc32)cc1 (stereo not drawn) | - | - | 0 | - | - | - | - | -
O=C(Cn1ncc(Cl)c(Cl)c1=O)NC(=O)NC1CCCCC1 | - | - | 28 | 0 | - | - | 47 | 0
COC(=O)c1ccc2nc(-c3ccc(C)cc3)c(Cc3cccc(Cl)c3)n2c1 | - | - | 0 | - | - | - | - | -
Cc1cc(S(=O)(=O)c2ccc(Cl)cc2)nc(S(=O)(=O)c2ccc(Cl)cc2)c1C#N | - | - | 50 | 0 | - | - | 68 | 18
COc1ccc(C(=O)C(CN2CCOCC2)c2ccccc2)cc1F (stereo not drawn) | 0 | 0 | 58 | 0 | 0 | 0 | 0 | 0
O=C(Nc1ccc2c(c1)OCCO2)C(c1ccncc1)n1c(=O)c(-c2cc3ccccc3[nH]2)nc2ccccc21 (stereo not drawn) | - | - | 34 | - | - | - | 37 | 58
CC(=O)NC(CC(=O)NNC(=O)c1cc2ccccc2cc1O)c1ccccc1 (stereo not drawn) | - | - | 0 | 0 | - | - | - | -
O=C(NCc1cccnc1)/C(=C/c1ccc(-c2ccc(Cl)cc2)o1)S(=O)(=O)c1ccccc1 | 0 | 0 | 41 | 0 | 0 | 0 | 36 | 0
CC1CCCCN1CC(=O)Nc1ccc2c(c1)OC(F)(F)O2 (stereo not drawn) | 0 | 0 | 0 | 0 | 0 | 0 | - | -
CC1(C)Cc2c(cnn2-c2ccc(F)cc2)C(NC(=O)CCN2CCCCC2=O)C1 (stereo not drawn) | - | - | 0 | 0 | - | - | - | -
SMILES | Mcl1 Bid PPI | Bim-Mcl-1 | NOD2 RIPK2 PPI | TLR9-MyD88 inh | TLR4-MyD88 BLA | Mcl1-Noxa inh | NOD2 RIPK2 conf | NOD2 BLA counter
CN1C(=O)[C@H]2[C@@H](c3ccc(F)cc3)N3C(=O)c4ccccc4NC(=O)[C@@]3(C)[C@H]2C1=O | - | - | 22 | 0 | - | - | 0 | 0
Cc1ccc(S(=O)(=O)N2CCCCC2)cc1NC(=O)Cn1ncc(Cl)c(Cl)c1=O | - | - | 44 | 0 | - | - | 45 | 12
Cc1ccc[n+](CC(=O)Nc2ccc(C)c(C)c2)c1 | - | - | 0 | 0 | - | - | - | -
CC(C)NS(=O)(=O)c1ccc(OCC(=O)N2CCN(c3ccccc3)CC2)cc1 | 0 | 0 | 68 | 0 | 0 | 0 | 0 | 0
C=C1C(=O)[C@]23C[C@H]1CC[C@H]2[C@]1(C)[C@@H](OC(C)=O)CC[C@@](C)(C(=O)OC)[C@H]1C[C@@H]3OC(C)=O | - | - | 59 | - | - | - | 56 | 0
Cc1cc(Br)ccc1NC(=O)CNC(=O)Cn1ncc(Cl)c(Cl)c1=O | 0 | 0 | 25 | 0 | 0 | 0 | 36 | 0
COc1cc(OC)cc(C(=O)NCC(=O)OCc2ccc(Cl)c(Cl)c2)c1 | - | - | 0 | 0 | - | - | - | -
O=C1N/C(=N\N=C\c2cccnc2)SC1Cc1ccc(SC(F)F)cc1 (stereo not drawn) | 0 | 0 | 0 | 0 | 0 | 0 | - | -
CN1CCc2cc3c(c4c2[C@H]1[C@H](O)c1ccccc1-4)OCO3 | 0 | 0 | 0 | 0 | 0 | 0 | - | -
CN(CC(=O)Nc1ccccc1C(=O)NC1CC1)Cc1cccs1 | - | - | 0 | 0 | - | - | - | -
O=C(Nc1ccccc1)C1=C[C@@H](c2ccc(C(F)(F)F)cc2)C[C@@H](OCc2ccc(CO)cc2)O1 | 0 | 0 | 22 | 0 | 0 | 0 | 0 | 0
CN1CCN(c2ccc(S(=O)(=O)N3CCCCC3)cc2NC(=O)/C=C/c2ccc(Cl)c([N+](=O)[O-])c2)CC1 | - | - | 22 | 0 | - | - | 30 | 0
COc1ccc(-c2cc(-c3nc4ccccn4c3NCc3ccccc3)ccc2OC)cc1 | - | - | 29 | 0 | - | - | 0 | 0
O=C1C(=C(c2ccccc2)N2CCOCC2)Cc2ccccc21 | - | - | 84 | 0 | - | - | 85 | 0
COc1ccccc1N1CCN(CC(=O)c2c[nH]c3ccccc23)CC1 | 0 | - | 0 | 0 | - | 0 | - | -

Screening results as filed in PubChem BioAssay.
